Data as given in PubChem BioAssay (Tox21).
Values joined by “and” are separate entries in the source; they are usually repeats but may differ in a detail not shown here. Equal values may be shown once. Inconclusive results are not listed. Entries that show only a call come without a potency. Some structures have more than one record in an assay (separate samples or runs), and their calls can disagree. Active and inactive are the calls of the source. Calls follow the shape of the dose curve; as a rule, active = well fitted curve in the direction sought with a large enough effect in the repeat runs; inconclusive = weak or mixed curves; inactive = no such curve, though single readings can be large; an effect the other way counts as inactive or inconclusive.

Assay: qHTS assay to identify small molecule agonists of the RXR signaling pathway - cell viability counter screen (AID 1159529); also: nearly all actives have a fitted effect of over 50% in size; also: potency is read from the fitted curve at half-maximal effect
Details: RXR-alpha-bla HEK293T viability, CellTiter-Glo, 16 h; series mostly up to 76.8 µM
In short: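 RXR-alpha-UAS-bla HEK 293T cells in medium with 2% charcoal-stripped FBS were pre-incubated 5 hr, then compound-treated 16 hr at 37 C. Viability was read by CellTiter-Glo luminescence in the same wells as the beta-lactamase assay, with tetraoctyl ammonium bromide as positive control.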

Compound | Potency
CCCCCC[n+]1ccccc1 | 55.5 µM (active) and 49.3 µM (active) and inactive
CN(C)[C@@H]1C(=O)C(C(N)=O)=C(O)[C@@]2(O)C(=O)C3=C(O)c4c(O)cccc4[C@@](C)(O)[C@H]3[C@H](O)[C@@H]12 | inactive
CCCCCCCCCCCCOS(=O)(=O)O | 34.7 µM (active) and 21.9 µM (active) and inactive
CCCC[n+]1cccc(C)c1 | inactive
CC(Cl)(Cl)C(=O)O | inactive
COc1ccc(N)cc1 | inactive
CCCCCCn1cc[n+](C)c1 | inactive
CCCCCCCCCCCCCC[P+](CCCCCC)(CCCCCC)CCCCCC | 8.75 µM (active) and 15.6 µM (active)
O=C(O)C(Cl)Cl | inactive
Oc1ccccc1-c1ccccc1 | inactive
O=C(O)c1nc(Cl)ccc1Cl | inactive
CNC | inactive
COP(=O)(OC)OC=C(Cl)Cl | inactive
Nc1ccccc1 | inactive
O=c1nc(O)n(Cl)c(=O)n1Cl | inactive
O=c1[nH]c(=O)n(Cl)c(=O)n1Cl | inactive

Compound | Potency
CCCn1cc[n+](C)c1 | inactive
CCCCn1cc[n+](C)c1 | inactive
CCC[N+]1(C)CCCCC1 | inactive
CCCC[N+]1(C)CCCC1 | inactive
CC(=O)O | inactive
O=S(=O)(O)O | inactive
C=CCOC(Cn1ccnc1)c1ccc(Cl)cc1Cl (stereo not drawn) | inactive
CCCC[n+]1ccccc1C | inactive
CC[N+]1(C)CCCC1 | inactive
O=C(O)COc1ccc(Cl)cc1Cl | inactive
C[N+](C)(C)Cc1ccccc1 | inactive
Cc1cc(Cl)ccc1OCC(=O)O | inactive
CCCC[N+]1(C)CCCCC1 | inactive
CCC[N+]1(C)CCCC1 | inactive
CCCCn1cc[n+](C)c1C | inactive
CCCCCCCCCCn1cc[n+](C)c1 | inactive

Assay: qHTS assay to identify small molecule antagonists of the retinoid acid receptor (RAR) signaling pathway - cell viability counter screen (AID 1159551); also: nearly all actives have a fitted effect of over 35% in size
Details: C3RL4 cells viability, ATP luminescence (CellTiter-Glo), 6 h; series mostly up to 92.4 µM
In short: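 C3RL4 RARE-luciferase line; cpds + retinol 1 uM final, 6 h, 37 C/5% CO2; CellTiter-Glo ATP luminescence, 30 min RT.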

Compound | Potency
CN(C)[C@@H]1C(=O)C(C(N)=O)=C(O)[C@@]2(O)C(=O)C3=C(O)c4c(O)cccc4[C@@](C)(O)[C@H]3[C@H](O)[C@@H]12 | inactive
CCCCCCCCCCCCOS(=O)(=O)O | inactive
CCCC[n+]1cccc(C)c1 | inactive
COP(=O)(OC)OC=C(Cl)Cl | inactive
CCCn1cc[n+](C)c1 | inactive
CCCCn1cc[n+](C)c1 | inactive
CCCC[n+]1ccccc1C | inactive
Cc1cc(Cl)ccc1OCC(=O)O | inactive
CCC[N+]1(C)CCCC1 | inactive
CCCCn1cc[n+](C)c1C | inactive
CCCCCCCCCCn1cc[n+](C)c1 | inactive
